Source: the supplement of paper PMC10127200
Counter-ions that a name gives are not always drawn.

Legend:
Experiment in all cases: Euclidean distance of Cell Painting phenotypic profile (signed KS, 77 features) to DMSO centroid (dimensionless distance); higher = stronger phenotypic change vs DMSO (phenoactivity)
Details in all cases: 48 h; 5 or 10 uM (library dependent)
[1] = test system: 786-O
Summary of the method: (§1)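 Harmony extracted 77 features from 20X confocal images (9 fields/well) of stained cells, scoring each as a signed Kolmogorov-Smirnov statistic against same-plate vehicle wells. The cells, five cancer lines and a healthy fibroblast line, had received library compounds for 48 h at 10 or 5 uM depending on library, with 0.1% DMSO final. Phenoactivity is the Euclidean distance from each plate-position-corrected, correlation-weighted, top-dose replicate-averaged profile to the median vehicle profile.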

[2] = test system: A549
Summary of the method: as §1

[3] = test system: DU145
Summary of the method: as §1

[4] = test system: FB
Summary of the method: as §1

[5] = test system: HEPG2
Summary of the method: as §1

[6] = test system: OVCAR4
Summary of the method: as §1

SMILES | Euclidean distance [1] | Euclidean distance [2] | Euclidean distance [3] | Euclidean distance [4] | Euclidean distance [5] | Euclidean distance [6]
CN(C)C(=O)Oc1ccc[n+](C)c1 [Pyridostigmine Bromide] | 0.816 | 0.961 | 0.672 | 0.846 | 0.726 | 0.777
C=CN1CCCC1=O.II [Povidone iodine] | 0.772 | 0.725 | 0.784 | 1.19 | 1.94 | 1.05
Cc1cccc(C)c1NC1=NCCCS1 [Xylazine] | 1.17 | 0.386 | 1.01 | 0.632 | 0.887 | 0.579
CN1CCCCC1Cn1cc(C(=O)c2cc([N+](=O)[O-])ccc2I)c2ccccc21 (stereo unspecified) | 0.823 | 1.18 | 1.02 | 1.47 | – | 1.19
C=CC(=O)N[C@H]1C=C(C)c2c(-c3cnc4ccccc4c3)c3c(N)ncnc3n2C1 | 1.49 | 1.6 | – | 1.95 | 1.26 | 1.39
Cn1cc(C2=C(c3cn(C4CCN(Cc5ccccn5)CC4)c4ccccc34)C(=O)NC2=O)c2ccccc21 | 1.96 | 3.16 | 1.32 | 0.965 | 0.683 | 1.79
C[C@H]1O[C@H](O[C@H]2[C@H](O)[C@@H](O)[C@@H](O)[C@H](O)[C@@H]2O)[C@@H](N)C[C@@H]1NC(=N)C(=O)O [Kasugamycin hydrochloride] | 1.08 | 0.816 | 0.855 | 1.2 | 0.528 | 0.934
O=C(O)c1nn(Cc2ccc(Cl)cc2Cl)c2ccccc12 [Lonidamine] | 0.877 | 1.12 | – | 1.09 | 0.957 | 1.52
CC(=O)c1c(O)cc(C)oc1=O [Sodium dehydroacetate] | 0.865 | 0.572 | – | 0.998 | 0.348 | 0.896
O=C(NCC1CCOCC1)c1cnc(Nc2ccc(Cl)cc2Cl)nc1C(F)(F)F | 0.865 | 1.09 | 1.36 | 3.43 | 1.64 | 3.11
O=c1[nH]c2ccccc2n1CCCN1CCC(n2c(=O)[nH]c3cc(Cl)ccc32)CC1 [Domperidone] | 1.75 | 1.18 | 2.1 | 1.14 | 0.776 | 1.67
O=c1cccc2n1C[C@@H]1CNC[C@H]2C1 [Cytisine] | 1.35 | 0.65 | – | 1.05 | 1.09 | 2.07
C[C@]12CC[C@H]3[C@@H](CC[C@@]45O[C@@H]4C(O)=C(C#N)C[C@]35C)[C@@H]1CC[C@@H]2O [Trilostane] | 1.94 | 1.35 | – | 0.851 | 1.01 | 1.12
CCCCCCCCC(=O)NCc1ccc(O)c(OC)c1 [Nonivamide] | 1.37 | 0.987 | – | 0.925 | 0.607 | 1.31
S=C=NCc1ccccc1 [Benzyl isothiocyanate] | 4.42 | 2.5 | 3.41 | 2.02 | 3.28 | 1.82
O=C(O[C@H]1C[N+]2(CCCOc3ccccc3)CCC1CC2)C(O)(c1cccs1)c1cccs1 [Aclidinium Bromide] | 1.15 | 1.13 | 1.29 | 0.774 | 0.61 | 1.23
COc1ccc(C(CN(C)C)C2(O)CCCCC2)cc1 (stereo unspecified) [Venlafaxine] | 0.992 | 0.49 | – | 0.691 | 0.558 | 1.02
N#C[C@H](O[C@@H]1O[C@H](C(=O)O)[C@@H](O)[C@H](O)[C@H]1O)c1ccccc1 [Laetrile] | 0.989 | 0.766 | – | 0.899 | 0.702 | 1.45
CC[C@@]1(O)C(=O)OCc2c1cc1n(c2=O)Cc2cc3ccccc3nc2-1 [Camptothecin] | 3.86 | 3.88 | – | 4.14 | 2.87 | 3.96
C=CCN1CC[C@]23c4c5ccc(O)c4O[C@H]2C(=O)CC[C@@]3(O)[C@H]1C5 [Naloxone HCl] | 1.04 | 0.456 | 0.671 | 0.576 | 0.59 | 0.689
CN1C(=O)CCS(=O)(=O)C1c1ccc(Cl)cc1 (stereo unspecified) [Chlormezanone] | 1.52 | 0.681 | – | 0.695 | 0.59 | 1.23
O=C(O)CNC(=O)c1c(O)c2ccccc2n(Cc2ccccc2)c1=O | 0.98 | 0.849 | 1.14 | 1.06 | 0.682 | 0.719
